Screening data: PubChem, National Center for Advancing Translational Sciences (NCATS)
APEX1 inh – qHTS Assay for Inhibitors of the Human Apurinic/apyrimidinic Endonuclease 1 (APE1); DNA repair nuclease/redox regulator APEX1 (Homo sapiens), P27695; recombinant APE1, TAMRA/BHQ-2 abasic DNA cleavage fluorescence; Potency, µM (top dose mostly 65.8 µM), actives largely listed as inhibitors; 0.35% of 350,000 active; AID 2517, 2012; further: nearly all actives have a fitted effect of over 55% in size
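Kinetic fluorescence read (525 ex/598 em nm, three reads 60 s apart) of AP-site incision; signal = third minus first read. Enzyme 0.75 nM, dual-labelled THF duplex 50 nM, compound preincubation 15 min RT.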
KDM4E inh – qHTS Assay for Inhibitors of Human Jumonji Domain Containing 2E (JMJD2E); Potency, µM (doses to about 57.1 µM), actives largely listed as inhibitors; JMJD2E catalytic domain, FDH-coupled NADH fluorescence (FDH is formaldehyde dehydrogenase); Lysine-specific demethylase 4E (Homo sapiens), B2RXH2; 1.6% of 230,000 active; AID 2147, 2009; active means well fitted inhibition curve with a large enough effect, not every such curve was filed as active; inconclusive means small, poorly fitted or top-dose-only effect, or another doubt; inactive means no such curve, though single readings can be large or run the other way; further: nearly all actives have a fitted effect of over 50% in size
RECQ1 helicase – qHTS Assay for Inhibitors of RecQ-Like Dna Helicase 1 (RECQ1) | 0.54% of 240,000 active | Potency, µM (titrated, usually from 57.3 µM), hits mostly inhibitors | ATP-dependent DNA helicase Q1 (Homo sapiens), P46063 | RECQ1 DNA unwinding, red fluorescence kinetic read; further: nearly all actives have a fitted effect of over 30% in size
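RECQ1T1 50 nM; forked duplex (20 bp + 30-nt ss tails) 200 nM, ATP 2 mM final; pH 8.0, 2 mM MgCl2, 2.5 ug/ml poly(dI-dC); 15 min compound preincubation; discontinuous kinetic read over 2 h at RT.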
TDP1 block – qHTS Assay for Inhibitors of Tyrosyl-DNA Phosphodiesterase (TDP1) | Tyrosyl-DNA phosphodiesterase 1 (Homo sapiens), Q9NUW8 | recombinant TDP1, AlphaScreen DNA substrate cleavage | Potency, µM (top dose mostly 130 µM), hits mostly inhibitors | 0.28% of 350,000 active | AID 485290, 2010; further: nearly all actives have a fitted effect of over 40% in size
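E. coli-derived human Tdp1, 1 nM final. Cpd preinc 15 min RT; substrate 15 nM final, 5 min RT; AS bead mix 10 ug/ml final, 10 min RT. Signal loss = tyrosine-FITC cleavage. No-enzyme wells = max signal.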
L3MBTL1 block – qHTS Assay for the Inhibitors of L3MBTL1. Lethal(3)malignant brain tumor-like protein 1 (Homo sapiens), Q9Y468. 0.66% of 230,000 active. Potency, µM (top dose mostly 57.1 µM), hits mostly inhibitors. AlphaScreen L3MBTL1–H3K9me1 peptide binding; further: nearly all actives have a fitted effect of over 60% in size
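L3MBTL1 (50 nM) pre-complexed 30 min with biotinylated H3(1-15)K9me1 peptide (75 nM), then compounds added for 30 min at room temperature; AlphaScreen streptavidin donor/nickel chelate acceptor beads (10 ug/mL final) read after 30 min dark incubation.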
BLM inh – qHTS Assay for Inhibitors of Bloom's syndrome helicase (BLM) | 0.2% of 350,000 active | Potency, µM (highest dose often 56.1 µM), hits mostly inhibitors | AID 2528, 2010 | recombinant BLM DNA unwinding, fluorescence dequenching; further: nearly all actives have a fitted effect of over 35% in size
Target sequence (P54132 whole entry, looked up): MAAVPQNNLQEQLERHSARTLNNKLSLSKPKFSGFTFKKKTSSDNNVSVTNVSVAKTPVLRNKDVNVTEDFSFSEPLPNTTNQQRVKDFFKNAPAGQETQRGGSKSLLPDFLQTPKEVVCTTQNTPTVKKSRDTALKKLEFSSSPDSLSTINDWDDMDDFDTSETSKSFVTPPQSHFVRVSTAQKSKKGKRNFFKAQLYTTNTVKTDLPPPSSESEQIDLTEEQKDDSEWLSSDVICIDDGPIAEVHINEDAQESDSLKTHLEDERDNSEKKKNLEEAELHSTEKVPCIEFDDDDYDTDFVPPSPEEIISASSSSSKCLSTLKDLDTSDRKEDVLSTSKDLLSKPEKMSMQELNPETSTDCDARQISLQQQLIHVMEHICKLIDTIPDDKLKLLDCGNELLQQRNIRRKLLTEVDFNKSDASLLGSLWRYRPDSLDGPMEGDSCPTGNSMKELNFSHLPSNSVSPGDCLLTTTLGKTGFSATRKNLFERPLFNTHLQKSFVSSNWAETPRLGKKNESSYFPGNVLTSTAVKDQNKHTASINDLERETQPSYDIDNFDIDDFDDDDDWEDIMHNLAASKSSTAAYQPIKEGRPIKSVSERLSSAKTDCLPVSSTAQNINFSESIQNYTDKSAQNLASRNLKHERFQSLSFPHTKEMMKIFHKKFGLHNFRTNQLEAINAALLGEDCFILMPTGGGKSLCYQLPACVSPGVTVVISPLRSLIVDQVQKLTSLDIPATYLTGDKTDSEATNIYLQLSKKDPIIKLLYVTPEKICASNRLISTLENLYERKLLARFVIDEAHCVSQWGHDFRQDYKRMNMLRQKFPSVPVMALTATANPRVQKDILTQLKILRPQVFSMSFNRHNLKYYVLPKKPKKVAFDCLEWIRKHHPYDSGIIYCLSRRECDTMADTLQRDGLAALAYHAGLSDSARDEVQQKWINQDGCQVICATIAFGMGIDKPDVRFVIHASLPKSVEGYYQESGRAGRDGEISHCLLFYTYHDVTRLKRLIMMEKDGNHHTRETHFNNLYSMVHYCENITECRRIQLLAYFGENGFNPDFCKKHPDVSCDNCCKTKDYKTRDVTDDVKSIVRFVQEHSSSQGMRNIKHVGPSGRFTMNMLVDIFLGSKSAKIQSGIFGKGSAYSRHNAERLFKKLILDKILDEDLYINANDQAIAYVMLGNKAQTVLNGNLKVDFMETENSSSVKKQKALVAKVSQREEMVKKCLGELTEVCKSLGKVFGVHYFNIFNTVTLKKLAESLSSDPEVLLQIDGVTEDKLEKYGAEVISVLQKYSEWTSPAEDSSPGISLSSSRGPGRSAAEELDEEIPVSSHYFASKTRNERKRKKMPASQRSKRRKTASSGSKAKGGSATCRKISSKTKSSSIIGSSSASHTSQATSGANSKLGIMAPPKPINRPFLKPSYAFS
Hits are given with their value; 0 = inactive; ? = inconclusive; - = not tested or not shown; [ ] = dose if it differs, or a comment. The entries come from a sample that favours hits as a whole. Unless noted, the call rests on the fitted dose curve; in most records, active means well fitted curve in the direction sought with a large enough effect; inconclusive means small, poorly fitted or top-dose-only effect, or another doubt; inactive means no such curve, though single readings can be large; an effect the other way counts as inactive or inconclusive.

SMILES	APEX1 inh	KDM4E inh	RECQ1 helicase	TDP1 block	L3MBTL1 block	BLM inh
Cc1[nH]c2ccccc2c1CN1CCC(Cc2ccccc2)CC1	0	25.1µM	0	0	0	0
CNC(=O)c1cc2cc(OC)ccc2oc1=O	0	?	0	0	-	0
CC1COC(=O)O1 (stereo not given)	0	-	0	0	-	0
COc1ccc(OCC(O)CNC(=O)c2ccc(OC)cc2)cc1 (stereo not given)	0	0	0	0	0[11.4 µM]	0
OCCN1CCN(Cc2cc(Cl)c3cccnc3c2O)CC1	0	22.4µM	0	0	-	0
Cc1ccc(C(=O)c2coc3c2C(=O)C(=O)c2ccccc2-3)cc1	0	?	0	0	-	0
COc1c2c(cc3c1C(NC(N)=O)[N+](C)(C)CC3)OCO2 (stereo not given)	0	0	0	0	-	0
COc1ncc2nc(-c3ccccc3)c(=O)n(CCC#N)c2n1	0	-	0	-	-	0
Cc1cc([N+](=O)[O-])cc(/C=N\NC(=O)C2COc3ccccc3O2)c1O (stereo not given)	0	?	0	0	25.1µM	0
[O-]c1c[n+](-c2ccccc2)no1	0	0	0	-	-	0
C[C@@H]1O[C@@H](OC[C@H]2O[C@@H](Oc3c(-c4ccc(O)c(O)c4)oc4cc(O)cc(O)c4c3=O)[C@H](O)[C@@H](O)[C@@H]2O)[C@H](O)[C@H](O)[C@H]1O	?	14µM	0	0	-	0
CCNc1nc(NCC)n2c(SCC(=O)Nc3ccc(OC)c(OC)c3)nnc2n1	?	-	-	0[0.505 µM]	0	-
Cc1cccc(NC(c2cccc(Cl)c2)c2ccc3cccnc3c2O)n1 (stereo not given)	-	-	-	-	-	0
COc1cccc(NC(=O)CSc2nc(O)c(C/C=C/c3ccccc3)c(=O)[nH]2)c1	-	-	-	-	-	0
CN(C)c1ccc(N=Nc2cccc3ccoc23)cc1	0	0	0	0	10µM	0
O=c1c(C(c2ccccc2)c2c(O)sc3ccccc3c2=O)c(O)sc2ccccc12	0	0	32µM	0	-	?
O=C1c2ccccc2C(=O)N1CCCCCCc1ccccc1	0	-	-	35µM	0	-
CN(C)C1CCN(Cc2cc(COCc3ccccc3)c3cccnc3c2O)C1 (stereo not given)	0	-	-	0	10µM	-
CCOc1ccc(S(=O)(=O)N(C(=O)c2ccco2)c2cc3sc(=O)oc3c3ccccc23)cc1	0	15.8µM	0	0	0	0
COc1ccc(-c2nc3ccccc3n2Cc2ccccc2)cc1COc1ccc(NC(C)=O)cc1	-	-	-	0	-	-
CSc1nc(N(CCO)CCO)c2sc3nc(-c4ccco4)c4c(c3c2n1)CCC4	0	0	0	0	2.51µM	0
O=C(NN(C(=O)c1ccccc1)c1ccccc1)c1ccccc1	0	0	0	71µM	?	0
N#CC(C#N)=c1ccc2c(c1)NC1(CCCCC1)N=2	?	0	0	0	28µM	0
c1ccc(P(c2ccccc2)c2cnc3ccccn23)cc1	-	-	-	0	-	-
Cc1nc2cc(C)c(C)cc2s1	0	0	0	0	-	0
Cc1cc(C)c2c(c1)C1C=CCC1C(c1ccc(S(=O)(=O)N3CCOCC3)cc1)N2 (stereo not given)	0	0	0	0	0	0
